# This is a sample that favours compounds with a hit; in the whole collection about 8.1% have one here.
# ELG1 DNA repair = ELG1-dependent DNA repair inhibition | HEK293T ELG1-luciferase reporter, luminescence, 16 h; DNA damage induced by 5-fluorouridine | Potency, µM (highest dose often 46.1 µM), without a hit: at the highest dose activity change, negative = inhibition, most hits filed as inhibitors | 330,000 tested, 2.3% active; also: % is scaled to controls: 0 for no effect and ±100 for the full control effect; nearly all actives have a fitted effect of over 55% in size
#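 Step one: seed 2,000 cells per well. Step two: pin-transfer compound or DMSO alongside 5-fluorouridine. Step three: incubate 16 hr, 37 °C, 5% CO2. Step four: add ONE-Glo, wait 30 min, read luminescence.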
# KB-3-1 cytotox = KB-3-1 parental cell cytotoxicity. AID 1347075. KB-3-1 viability, CellTiter-Glo ATP luminescence, 72 h. 400,000 tested, 1.4% active. Potency, µM (highest dose often 46.1 µM), usual class: cytotoxic; also: % is scaled to controls: 0 for no effect and ±100 for the full control effect; nearly all actives have a fitted effect of over 60% in size
#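 Viability of parental KB-3-1 cells, measured by CellTiter-Glo luminescence, followed a 72 h incubation at 37 °C with pinned compounds in phenol-red-free DMEM containing 10% FBS.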
# SW480 rerep = inducers of DNA re-replication in SW480 colon cancer cells; AID 624297; SW480 DNA re-replication, Hoechst DNA content imaging, 48 h; 340,000 tested, 1.8% active; Potency, µM (series often up to 46.1 µM), inactives show at the top dose re-replication activation, hits mostly activators; also: % of control where 0% means no effect; nearly all actives have a fitted effect of over 55% in size
#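 Readout is total intensity of Hoechst-stained nuclei, excited at 405 nm and collected at 500-530 nm. Compound treatment lasted 48 hr at 37 C in 5% CO2 before staining.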
# MCF10A rerep = DNA re-replication induction in MCF 10a cells; Potency, µM (highest dose often 46.1 µM), inactives show at the top dose activity, positive = re-replication, usual class: activators; MCF 10A DNA re-replication, Hoechst nuclear intensity, 48 h; 350,000 tested, 2.9% active; also: % of control where 0% means no effect; nearly all actives have a fitted effect of over 50% in size
# KB-V1 MDR tox = kills drug-selected multidrug resistant KB-V1 cells | AID 1347076 | 400,000 tested, 3.4% active | Potency, µM (top dose mostly 46.1 µM), hits mostly cytotoxic | KB-V1 MDR cells viability, CellTiter-Glo, 72 h; also: % is scaled to controls: 0 for no effect and ±100 for the full control effect; nearly all actives have a fitted effect of over 60% in size
#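 qHTS viability screen in drug-selected KB-V1 MDR cells: 72 h compound treatment at 37 degrees C, ATP luminescence end point.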
# * marks the source's active call; other numbers are inactive results; i = inactive; ? = inconclusive; nt = no result given. Calls follow the shape of the dose curve; as a rule, active = well fitted curve in the direction sought with a large enough effect; inconclusive = small, poorly fitted or top-dose-only effect, or another doubt; inactive = no such curve, though single readings can be large; an effect the other way counts as inactive or inconclusive. Potency is read from the fitted curve at half-maximal effect.
SMILES,ELG1 DNA repair,KB-3-1 cytotox,SW480 rerep,MCF10A rerep,KB-V1 MDR tox
Cc1sc2ccccc2[n+]1CCC[n+]1c(C)sc2ccccc21,nt,i,nt,nt,i
N#Cc1c(N)[nH]c2ccc(Sc3ccccc3)cc12,nt,2.31µM*,4.11µM*,0.92µM*,3.26µM*
Cc1cc(C)c(C#N)c(SCC(=O)Nc2ccccc2C)n1,-10.6%,i,-0.8%,26.9%,i
Cn1nc(C(C)(C)C)cc1C(=O)NCc1cc(F)cc2c1OCOC2,2.59µM*,?,-1.5%,0.1%,?
CCOC(=O)C1CCN(S(=O)(=O)c2cc(C(=O)OC)n(C)c2)CC1,-7.8%,i,3.3%,3.3%,i
CC(C)CCn1c(SC(C)C#N)nc2ccccc2c1=O (configuration not stated),nt,i,nt,nt,i
O=C(CN1C(=O)/C(=C\c2cccc(Br)c2)Oc2ccccc21)NCCCN1CCOCC1,0.0%,i,14.6µM*,2.91µM*,?
COc1ccc(NC(=O)N(C)[C@H]2C[C@H]3c4[nH]c5ccc(-c6ccc(OC)cc6)cc5c4CCN3C[C@H]2[C@H](C)O)cc1,nt,20.6µM*,nt,nt,?
O=C(Nc1cccc(Cl)c1)c1cc(N=Nc2ccc([N+](=O)[O-])cc2Cl)ccc1O,-5.3%,20.6µM*,6.0%,3.0%,?
COc1ccc(N2C[C@H](CSC)[C@@H](CC(=O)Nc3ccc(Br)cc3)C2=O)cc1,nt,i,nt,nt,8.2µM*
Cc1ccc(NC(=S)NNC(=O)c2c(Cl)c(C)nn2C)cc1,-6.9%,i,-0.4%,?,16.4µM*
CCOCCCN(C)C1CCN(C(=O)c2oc3ccccc3c2NC(=O)COc2ccc(F)cc2)CC1,?,i,?,?,i
O=C(Nc1ccc(CN2CCOCC2)cc1)c1ccc(Cl)cc1,?,?,-10.3%,14.1%,9.2µM*
Nc1ccc(N2CCN(c3cccc(Cl)c3)CC2)cc1,?,?,17.3%,15.1%,20.6µM*
Cc1ccccc1OCC(=O)Nc1ccccc1NC(=O)c1ccco1,0.3%,i,1.5%,12.5%,i
COc1cc(C(=O)N[C@H](C(=O)NC2CCCc3ccccc32)C(C)C)cc(OC)c1OC (some centres not stated),20.6µM*,i,9.5%,8.3%,i
Cc1cc(=O)[nH]c(N=N/C(=N/Nc2ccccc2C)c2ccccc2)n1,?,4.61µM*,5.17µM*,19.4%,i
COc1ccccc1-c1nc(SCC(=O)Nc2ccc(C)c(C)c2)n[nH]1,nt,i,nt,nt,i
CCn1c2ccccc2c2cc(NC(=O)c3cc(OC)c(OC)c(OC)c3)ccc21,-19.5%,0.581µM*,0.82µM*,?,?
CCCNC(=O)C1(C)CCCN(Cc2cccs2)C1 (configuration not stated),nt,i,nt,nt,i
c1ccc(-c2csc3ncnc(N4CCOCC4)c23)cc1,?,i,-1.6%,10.0%,i
CCc1ccc(C2CC(=O)N3CN(c4ccccc4)CSC3=C2C#N)cc1 (configuration not stated),6.7%,i,1.2%,-0.1%,i
CC1COC(=C2C(=O)OCC2C)C1 (configuration not stated),nt,i,nt,nt,i
COCC(=O)Oc1c(Sc2ccccc2[N+](=O)[O-])c(C)nn1C(C)(C)C,-8.9%,i,-0.1%,-1.7%,i
Cc1cccc(NC(=S)NNC(=O)c2ccc3c(c2)OCO3)c1,?,i,?,10.6%,i
SMILES,ELG1 DNA repair,KB-3-1 cytotox,SW480 rerep,MCF10A rerep,KB-V1 MDR tox
Cc1ccc(S(=O)(=O)c2cc3c(=O)n4ccccc4nc3n(Cc3ccco3)c2=N)cc1C,-0.8%,i,?,?,i
CCOc1ccc(CN(C)CC(=O)Nc2ccc([N+](=O)[O-])cc2Cl)cc1,?,i,4.2%,8.0%,16.4µM*
COc1ccc(-c2cn(-c3ccc(Br)cc3)c3[n+]2CCS3)cc1,-17.8%,8.2µM*,-3.0%,4.0%,i
NC(=O)COC(=O)c1ccccc1OCC(=O)Nc1ccc(Br)cc1,nt,i,nt,nt,i
Nc1nc(=O)n(C2CCCO2)cc1Br (configuration not stated),nt,i,-1.1%,-1.0%,i
CCC(OCC(O)CN1CCN(CCN2C(=O)c3cccc4cccc(c34)C2=O)CC1)c1ccccc1 (configuration not stated),20.6µM*,i,-5.2%,0.6%,?
Cc1cc(/C=N/n2c(COc3ccccc3C)nc3ccccc3c2=O)c(O)c([N+](=O)[O-])c1,3.0%,i,13µM*,10.0%,i
COc1ccc(C)cc1NC(=O)CSc1nnc(-c2ccccn2)n1Cc1ccco1,-19.6%,i,-0.4%,-0.9%,11.6µM*
CC(C)CC(c1nnnn1Cc1ccco1)N1CCN(c2cccc(Cl)c2)CC1 (configuration not stated),?,10.3µM*,?,?,?
CC(C)c1ccc(NC(=O)c2snc3ccc(Cl)cc23)cc1,?,0.0517µM*,?,?,?
C=CCOc1cccc(C(=O)/C=C2/C(=O)Nc3ccccc32)c1,15.1%,?,?,5.8µM*,i
Cc1ccc2cc(C#N)c(SCC(=O)Nc3ccc4sc(C)nc4c3)nc2c1,-9.2%,nt,nt,nt,nt
CN1CCN(C(=O)Nc2ccc3c(c2)N(C)C(=O)c2ccccc2S3)CC1,?,i,-1.5%,-0.2%,i
COC(=O)C1=C(C(=O)OC)[C@@H]2Nc3ccccc3[C@@]23C[C@@H](C(=O)OC)N(C(=O)NC2CCCCC2)C3=N1,nt,i,6.5%,4.5%,i
Cc1cccc2cc(CN(CC3CCCO3)C(=S)Nc3ccccc3)c(=O)[nH]c12 (configuration not stated),16.4µM*,i,16.5%,?,3.66µM*
CCOc1ncccc1C(=O)NNC(=O)c1ccc(NS(=O)(=O)c2cccs2)cc1,9.5%,i,-6.0%,7.6%,i
Cc1ccccc1C(=O)Nc1cccc(-c2cn3cccnc3n2)c1,nt,i,nt,nt,i
Cc1cccc(-c2nn3c(=O)cc(CN4CCN(C(=O)/C=C/c5ccccc5)CC4)nc3s2)c1,nt,i,nt,nt,i
CC(C)N1CCCC(C)(C(=O)Nc2nc3ccccc3n2C)C1 (configuration not stated),nt,i,nt,nt,i
CC[n+]1c(/C=C/C=C/N(C(C)=O)c2ccccc2)sc2cc(OC)ccc21,-10.3%,3.26µM*,?,-101.6%,13µM*
CC(=O)c1c(C)[nH]c(C(=O)COC(=O)CCCOc2ccccc2)c1C,-0.8%,i,4.9%,-8.6%,i
Cc1cccc(N2CCN(C(=O)CCCn3c(=O)c4cccn4c4cccnc43)CC2)c1C,16.4µM*,i,-14.9%,?,?

# Source: PubChem (National Center for Advancing Translational Sciences (NCATS))
